From PubChem BioAssay (EPA / NIEHS)
Active and inactive are the calls of the source. How the source made its calls: active means hit-call score of the fitted dose curve at least 0.9, where 1 is the maximum; inactive means score below 0.9.

Assays:
Conditions in all cases: mRNA level, 48 h; actives raise or lower the signal
[1] = read-out: Lipase C (LIPC), LIPC (gene 3990); test: LTEA_HepaRG_LIPC: Life Technologies and Expression Analysis (LTEA) Assay for Lipase C (LIPC) using HepaRG (AID 2283514)
Outline: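 In this multiplexed gene-expression screen, human HepaRG cultures received test chemicals for 48 h across eight concentrations with 100 uM highest, in duplicate. Values reflect LIPC mRNA induction or suppression versus DMSO vehicle, from normalized qRT-PCR.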

[2] = read-out: Lipoprotein lipase (LPL), LPL (gene 4023); test: LTEA_HepaRG_LPL: Life Technologies and Expression Analysis (LTEA) Assay for Lipoprotein lipase (LPL) using HepaRG (AID 2283515)
Outline: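 Concentration-response testing used half-log steps from 100 uM in 0.5% DMSO on human HepaRG cells, 48 h, duplicate wells. Phenobarbital 1 mM served as induction control; LPL mRNA was normalized to ACTB, GAPDH, POLR2A.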

[3] = read-out: MicroRNA 122 (MIR122), gene 406906; test: LTEA_HepaRG_MIR122: Life Technologies and Expression Analysis (LTEA) Assay for MicroRNA 122 (MIR122) using HepaRG (AID 2283516); further: the transcript read is the microRNA miR-122
Outline: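 Expression measured by microfluidic qRT-PCR with three housekeeping genes for normalisation, after 48 h treatment of HepaRG cultures. Eight concentrations (top 100 uM, half-log steps, 0.5% DMSO vehicle) in duplicate; gain or loss fitted relative to vehicle.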

[4] = read-out: matrix metalloproteinase-10 (MMP10), MMP10 (gene 4319); test: LTEA_HepaRG_MMP10: Life Technologies and Expression Analysis (LTEA) Assay for matrix metalloproteinase-10 (MMP10) using HepaRG (AID 2283517)
Outline: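 In differentiated HepaRG cultures kept in 0.5% DMSO, test chemicals act for 48 h over an eight-point range with a top dose of 100 uM. Expression is then quantified by TaqMan RT-PCR against ACTB, GAPDH and POLR2A.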

[5] = read-out: MYC, MYC (gene 4609); test: LTEA_HepaRG_MYC: Life Technologies and Expression Analysis (LTEA) Assay for MYC using HepaRG (AID 2283518)
Outline: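 Expression changes were scored by TaqMan qRT-PCR with ACTB, GAPDH and POLR2A normalization. Cultures in serum-free induction medium received duplicate 8-point concentration series, highest 100 uM, for 48 h; DMSO (0.5%) served as baseline.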

[6] = read-out: matrix metalloproteinase-3 (MMP3), MMP3 (gene 4314); test: LTEA_HepaRG_MMP3: Life Technologies and Expression Analysis (LTEA) Assay for matrix metalloproteinase-3 (MMP3) using HepaRG (AID 2283519)
Outline: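 Human liver HepaRG cultures received chemicals (top concentration 100 uM, 0.5% DMSO) for 48 h in duplicate. MMP3 mRNA induction or loss was then assessed via TaqMan qRT-PCR with housekeeping-gene normalisation.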

[7] = read-out: Paternally Expressed 10 (PEG10), PEG10 (gene 23089); test: LTEA_HepaRG_PEG10: Life Technologies and Expression Analysis (LTEA) Assay for Paternally Expressed 10 (PEG10) using HepaRG (AID 2283520);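 on AC50: differentiated HepaRG human liver cells in serum-free induction medium with 0.5% DMSO; PEG10 transcript by qRT-PCR normalised to ACTB GAPDH and POLR2A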
Outline: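 PEG10 transcript measured by Fluidigm qRT-PCR, normalized to three housekeeping genes, in HepaRG cells treated 48 h (highest 100 uM, half-log steps, 0.5% DMSO vehicle). Cells plated 48 h before switching to serum-free induction medium.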

[8] = read-out: Protein phosphatase 2A (PPP2R4), PTPA (gene 5524); test: LTEA_HepaRG_PPP2R4: Life Technologies and Expression Analysis (LTEA) Assay for Protein phosphatase 2A (PPP2R4) using HepaRG (AID 2283522)
Outline: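 Expression was quantified by Fluidigm qRT-PCR normalised to three housekeeping genes after 48 h treatment. Human HepaRG cells received an 8-point series from 100 µM downward by half-logs, in duplicate with 0.5% DMSO vehicle and 1 mM phenobarbital as induction control.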

[9] = read-out: Phosphatase and tensin (PTEN), PTEN (gene 5728); test: LTEA_HepaRG_PTEN: Life Technologies and Expression Analysis (LTEA) Assay for Phosphatase and tensin (PTEN) using HepaRG (AID 2283523)
Outline: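 Expression of PTEN is quantified in the human liver line HepaRG following two days of dosing (top concentration 100 uM, half-log dilutions, 0.5% DMSO). Values derive from bidirectional curve fitting relative to DMSO controls.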

[10] = read-out: solute carrier (SLC22A1), SLC22A1 (gene 6580); test: LTEA_HepaRG_SLC22A1: Life Technologies and Expression Analysis (LTEA) Assay for solute carrier (SLC22A1) using HepaRG (AID 2283524);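 on AC50: differentiated human HepaRG liver cells in serum-free induction medium; TaqMan qRT-PCR normalized to ACTB GAPDH and POLR2A housekeeping genes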
Outline: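 Transcript induction or suppression of SLC22A1 in human HepaRG cultures is scored after 48 h chemical treatment, with DMSO (0.5%) as baseline for bidirectional fitting. Concentrations span eight half-log points topping at 100 uM.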

[11] = read-out: Pyruvate Dehydrogenase Kinase 4 (PDK4), PDK4 (gene 5166); test: LTEA_HepaRG_PDK4: Life Technologies and Expression Analysis (LTEA) Assay for Pyruvate Dehydrogenase Kinase 4 (PDK4) using HepaRG (AID 2283525)
Outline: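 Eight-point, half-log concentration series (max 100 uM, 0.5% DMSO) applied to differentiated HepaRG cells for 48 h in duplicate. Endpoint: PDK4 mRNA induction or repression by qRT-PCR against DMSO baseline.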

[12] = read-out: NAD(P)H dehydrogenase [quinone] 1 (NQO1), NQO1 (gene 1728); test: LTEA_HepaRG_NQO1: Life Technologies and Expression Analysis (LTEA) Assay for NAD(P)H dehydrogenase [quinone] 1 (NQO1) using HepaRG (AID 2283526)
Outline: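 NQO1 transcript induction or loss measured by TaqMan qRT-PCR, referenced to three housekeeping genes and fitted bidirectionally against 0.5% DMSO. HepaRG cultures exposed 48 h, duplicate, eight-point half-log series, top 100 uM.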

[13] = read-out: Nuclear factor erythroid 2-related factor 2 (Homo sapiens) (UniProt Q16236); test: LTEA_HepaRG_NFE2L2: Life Technologies and Expression Analysis (LTEA) Assay for Nuclear factor erythroid 2-related factor 2 (NFE2L2) Transcription Factor using HepaRG (AID 2283527)
Outline: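 Human liver HepaRG line treated in duplicate for 48 h with an eight-point series topping at 100 uM. Gene expression of NFE2L2 by qRT-PCR, bidirectionally fitted against the vehicle control.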

[14] = read-out: Signal transducer and activator of transcription 3 (Homo sapiens) (UniProt P40763); test: LTEA_HepaRG_STAT3: Life Technologies and Expression Analysis (LTEA) Assay for Signal transducer and activator of transcription (STAT3) using HepaRG (AID 2283529)
Outline: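 In this transcriptional endpoint, HepaRG cultures receive test chemicals at up to 100 uM for 48 h, tested in duplicate. STAT3 mRNA is normalized to ACTB, GAPDH and POLR2A.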

[15] = read-out: solute carrier (SLCO1B1), SLCO1B1 (gene 10599); test: LTEA_HepaRG_SLCO1B1: Life Technologies and Expression Analysis (LTEA) Assay for solute carrier (SLCO1B1) using HepaRG (AID 2283530)
Outline: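 Human HepaRG cultures treated for 48 h with an eight-concentration half-log series topping at 100 uM; SLCO1B1 measured by qRT-PCR and fitted bidirectionally relative to DMSO.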

[16] = read-out: sulfotransferase 2A1 (SULT2A1), SULT2A1 (gene 6822); test: LTEA_HepaRG_SULT2A1: Life Technologies and Expression Analysis (LTEA) Assay for sulfotransferase 2A1 (SULT2A1) using HepaRG (AID 2283531)
Outline: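 Gene-expression endpoint in a human liver cell line: SULT2A1 mRNA change after 48 h chemical treatment, curves fitted in both directions relative to 0.5% DMSO vehicle. Concentrations spanned eight half-log steps from 100 uM.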

[17] = read-out: Transforming Growth Factor (TGFB1), TGFB1 (gene 7040); test: LTEA_HepaRG_TGFB1: Life Technologies and Expression Analysis (LTEA) Assay for Transforming Growth Factor (TGFB1) Transporter using HepaRG (AID 2283533)
Outline: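 Eight-point concentration-response (max 100 uM, half-log) in HepaRG under serum-free induction conditions, 48 h. TGFB1 mRNA by qRT-PCR, housekeeping-normalized.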

[18] = read-out: succinate dehydrogenase complex iron sulfur subunit B (SDHB), SDHB (gene 6390); test: LTEA_HepaRG_SDHB: Life Technologies and Expression Analysis (LTEA) Assay for succinate dehydrogenase complex iron sulfur subunit B (SDHB) using HepaRG (AID 2283528)
Outline: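 Readout is SDHB transcript level by qRT-PCR, normalised to three housekeeping genes and fitted bidirectionally against 0.5% DMSO vehicle. Human HepaRG cells were treated for 48 h at up to 100 uM.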

[19] = read-out: Transforming Growth Factor (TGFA), TGFA (gene 7039); test: LTEA_HepaRG_TGFA: Life Technologies and Expression Analysis (LTEA) Assay for Transforming Growth Factor (TGFA) using HepaRG (AID 2283532)
Outline: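 Gene expression of TGFA was quantified by qRT-PCR after human HepaRG cells were treated for 48 h with test chemicals (eight concentrations, highest 100 uM, 0.5% DMSO). Activity in either direction was fitted relative to DMSO.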

[20] = read-out: Nuclear factor NF-kappa-B p105 subunit (Homo sapiens) (UniProt P19838); test: LTEA_HepaRG_NFKB1: Life Technologies and Expression Analysis (LTEA) Assay for Nuclear Factor Kappa B Subunit 1 (NFKB1) using HepaRG (AID 2283521);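 further: differentiated human HepaRG liver cells in serum-free induction medium; TaqMan qRT-PCR transcript normalised to ACTB GAPDH and POLR2A housekeeping genes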
Outline: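 HepaRG, 48 h exposure; 8-pt half-log series from 100 uM in 0.5% DMSO; duplicates. Readout: NFKB1 mRNA by qRT-PCR (Fluidigm arrays), housekeeping-normalized. Gain/loss fit vs DMSO baseline.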

Measured: AC50

Sequence of Signal transducer and activator of transcription 3 (Homo sapiens) (P40763 whole entry, looked up): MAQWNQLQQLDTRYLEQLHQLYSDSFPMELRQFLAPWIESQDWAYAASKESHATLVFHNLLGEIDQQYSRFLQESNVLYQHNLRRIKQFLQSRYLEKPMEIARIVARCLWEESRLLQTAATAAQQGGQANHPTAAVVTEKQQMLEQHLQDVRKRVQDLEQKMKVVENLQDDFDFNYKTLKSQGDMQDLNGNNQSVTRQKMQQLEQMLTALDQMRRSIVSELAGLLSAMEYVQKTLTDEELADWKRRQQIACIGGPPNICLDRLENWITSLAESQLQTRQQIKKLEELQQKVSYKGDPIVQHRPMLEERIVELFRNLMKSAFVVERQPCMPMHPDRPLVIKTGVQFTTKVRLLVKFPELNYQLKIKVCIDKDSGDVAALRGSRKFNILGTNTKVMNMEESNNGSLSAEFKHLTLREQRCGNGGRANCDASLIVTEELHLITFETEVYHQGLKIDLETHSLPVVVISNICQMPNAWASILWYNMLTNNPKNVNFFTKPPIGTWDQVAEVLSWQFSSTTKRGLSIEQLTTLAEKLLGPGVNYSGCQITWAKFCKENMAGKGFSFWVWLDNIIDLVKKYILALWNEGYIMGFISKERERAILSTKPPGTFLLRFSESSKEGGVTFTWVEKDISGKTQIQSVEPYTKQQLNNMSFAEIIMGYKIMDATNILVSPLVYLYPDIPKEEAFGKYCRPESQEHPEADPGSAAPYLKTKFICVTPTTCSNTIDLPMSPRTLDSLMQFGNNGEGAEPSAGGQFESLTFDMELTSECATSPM
Sequence of Nuclear factor erythroid 2-related factor 2 (Homo sapiens) (Q16236 whole entry, looked up): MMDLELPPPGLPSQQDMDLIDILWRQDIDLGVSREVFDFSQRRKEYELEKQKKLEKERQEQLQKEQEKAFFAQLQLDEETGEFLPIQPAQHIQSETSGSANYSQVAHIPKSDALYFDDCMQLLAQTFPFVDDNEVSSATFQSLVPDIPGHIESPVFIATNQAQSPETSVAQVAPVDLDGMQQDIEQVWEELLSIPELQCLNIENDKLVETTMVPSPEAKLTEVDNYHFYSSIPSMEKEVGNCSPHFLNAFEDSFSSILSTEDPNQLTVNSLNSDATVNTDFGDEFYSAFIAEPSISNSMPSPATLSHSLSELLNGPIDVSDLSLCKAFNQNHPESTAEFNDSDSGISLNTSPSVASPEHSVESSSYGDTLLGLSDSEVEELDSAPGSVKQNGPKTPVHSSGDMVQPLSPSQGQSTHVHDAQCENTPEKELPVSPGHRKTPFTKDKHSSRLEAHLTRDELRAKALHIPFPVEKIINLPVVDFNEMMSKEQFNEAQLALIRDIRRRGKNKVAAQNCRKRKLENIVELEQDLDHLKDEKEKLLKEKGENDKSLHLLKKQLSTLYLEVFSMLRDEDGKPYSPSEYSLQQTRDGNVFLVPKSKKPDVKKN
Sequence of Nuclear factor NF-kappa-B p105 subunit (Homo sapiens) (P19838 whole entry, looked up): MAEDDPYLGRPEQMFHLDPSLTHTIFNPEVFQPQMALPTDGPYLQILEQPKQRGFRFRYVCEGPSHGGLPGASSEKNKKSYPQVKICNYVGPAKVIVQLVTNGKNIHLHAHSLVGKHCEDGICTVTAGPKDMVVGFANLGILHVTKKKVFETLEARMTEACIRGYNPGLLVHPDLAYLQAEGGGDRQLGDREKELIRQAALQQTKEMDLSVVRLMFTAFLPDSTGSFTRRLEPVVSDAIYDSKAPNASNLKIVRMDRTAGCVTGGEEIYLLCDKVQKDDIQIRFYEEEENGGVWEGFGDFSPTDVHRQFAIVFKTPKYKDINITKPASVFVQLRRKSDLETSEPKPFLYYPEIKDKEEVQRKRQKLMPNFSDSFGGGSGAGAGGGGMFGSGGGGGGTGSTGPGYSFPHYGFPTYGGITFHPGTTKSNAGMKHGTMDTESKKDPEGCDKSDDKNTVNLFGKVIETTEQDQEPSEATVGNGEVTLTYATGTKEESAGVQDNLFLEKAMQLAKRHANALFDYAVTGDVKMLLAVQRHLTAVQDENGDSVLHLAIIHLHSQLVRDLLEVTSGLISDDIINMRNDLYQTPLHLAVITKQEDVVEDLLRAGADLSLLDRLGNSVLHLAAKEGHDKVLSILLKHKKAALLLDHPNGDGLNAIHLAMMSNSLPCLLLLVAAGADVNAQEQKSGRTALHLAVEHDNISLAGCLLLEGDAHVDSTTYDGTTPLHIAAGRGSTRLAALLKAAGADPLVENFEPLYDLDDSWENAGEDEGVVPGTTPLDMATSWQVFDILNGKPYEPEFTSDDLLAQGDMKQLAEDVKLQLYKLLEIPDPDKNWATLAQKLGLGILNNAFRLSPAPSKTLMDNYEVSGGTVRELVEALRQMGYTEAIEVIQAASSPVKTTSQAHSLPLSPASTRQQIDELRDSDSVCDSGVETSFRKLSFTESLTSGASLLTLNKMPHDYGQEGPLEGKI

CSC1=N[C@@](C)(c2ccccc2)C(=O)N1Nc1ccccc1
inactive: [4] | [6] | [8] | [9] | [12] | [17]
active: [1] 31.4 µM | [2] 26.9 µM | [3] 50 µM | [5] 31.2 µM | [7] 20.1 µM | [10] 34.2 µM | [11] 12.7 µM | [13] 68.6 µM | [14] 9.92 µM | [15] 35.7 µM | [16] 34.9 µM

CSc1nc(NC(C)C)nc(NC(C)C)n1
active: [3] 50 µM | [7] 22.5 µM | [10] 34.4 µM | [15] 50 µM | [16] 84.9 µM
not listed: [11] | [19] | [20]
inactive: all other assays above

CNC(=O)Oc1cccc2c1OC(C)(C)O2
not listed: [11] | [13] | [20]
inactive: all other assays above

O=C(O)c1cc(Oc2ccc(C(F)(F)F)cc2Cl)ccc1[N+](=O)[O-]
active: [2] 12.6 µM | [7] 50 µM | [11] 42.1 µM | [16] 50 µM
not listed: [9]
inactive: all other assays above

C[Si](Cn1cncn1)(c1ccc(F)cc1)c1ccc(F)cc1
active: [1] 26.7 µM | [2] 50 µM | [3] 61.4 µM | [5] 68.1 µM | [6] 11.6 µM | [10] 63.1 µM | [13] 39.3 µM | [15] 74.4 µM | [16] 73.5 µM | [17] 34.1 µM
inactive: [7] | [8] | [9] | [12] | [18] | [14]

CCCCN(CC)c1c([N+](=O)[O-])cc(C(F)(F)F)cc1[N+](=O)[O-]
not listed: [11] | [19]
inactive: all other assays above

CCOP(=S)(OCC)Oc1cc(C)nc(C(C)C)n1
active: [7] 50 µM
not listed: [19]
inactive: all other assays above
